Screening results deposited in PubChem BioAssay by National Center for Advancing Translational Sciences (NCATS).
Only a selection was taken, and hits are over-represented in it overall.
Pf Dd2 growth – Plasmodium falciparum Dd2 growth inhibition. P. falciparum Dd2 growth, SYBR Green, 72 h. Potency, µM (doses to about 28.9 µM), for inactives: top-dose activity, negative = inhibition, actives largely listed as inhibitors. 120,000 tested, 4.3% active; active means well fitted inhibition curve with a large enough effect;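 further: plate controls were DMSO vehicle for no effect and reference drug for full effect; nearly all actives have a fitted effect of over 65% in size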
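Readout: SYBR Green fluorescence, 485 nm excitation, 535 nm emission, after ~16 h lysis at 37C. Before that, Dd2-infected red cells (2.5% hematocrit) grew 72 h with compound, 29 uM top final concentration.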
* hit, by the source's call; [ ] = another dose, or the depositor's remark. Potency means the concentration at half of the fitted maximal effect.

What do the screens show for `OC1(CN2CCC(OCc3ccccn3)CC2)CNCCOC1` (stereo not drawn)?
Pf Dd2 growth: -19%

What do the screens show for `CC(C)n1cnnc1CC1CCN(C(=O)CN(C)S(=O)(=O)c2cccs2)CC1`?
Pf Dd2 growth: -23%

Results for CC(C)(C)CC(=O)Nc1cnc(-c2cccc(Cl)c2)nc1 ?
Pf Dd2 growth: inactive

How did CCc1cccc(NC(=O)Cn2ccn3nc(-c4ccc(F)cc4)c(CO)c3c2=O)c1 do in these assays?
Pf Dd2 growth: 19%

Results for CCC(=O)C1=C(c2cccc(OC)c2)N(C(=O)CC)n2c(nnc2C2CCCCC2)S1 ?
Pf Dd2 growth: 2.8µM*

How did CCc1cccc(C)c1Nc1c(-c2ccc(F)cc2)nc2sccn12 do in these assays?
Pf Dd2 growth: -27%

Results for CC1=NS(=O)(=O)N(C)C=C1C(=O)OCc1nc(Cc2cccc(C)c2)no1 ?
Pf Dd2 growth: 16%

What do the screens show for `Cc1nc([C@H]2CCN(Cc3ccc(C)o3)C[C@H]2NC(=O)C2CCOCC2)n[nH]1`?
Pf Dd2 growth: -20%

How did COc1cccc(CNC2(Cc3cc(C(C)(C)O)on3)COC2)c1 do in these assays?
Pf Dd2 growth: 29%[44.1 µM]

How did CC(C)N1CCN(C(=O)CCC[C@@H]2[C@H]3CCCN4CCC[C@@H](CN2Cc2ccccc2)[C@@H]34)CC1 do in these assays?
Pf Dd2 growth: 4µM*

What do the screens show for `Cc1cccc(CNC(=O)c2ccc3c(c2)N(C)C2CCCN2C3=O)c1` (stereo not drawn)?
Pf Dd2 growth: 10µM*

Results for COc1ccccc1NC(=O)COc1cccc(-c2nnc3n2CCCC3)c1 ?
Pf Dd2 growth: 0.63µM*

What do the screens show for `CCC(=O)N1CCc2cc(Br)cc(S(=O)(=O)N3CCCC(C(=O)NCc4ccc(OC)cc4)C3)c21` (stereo not drawn)?
Pf Dd2 growth: -3%

What do the screens show for `CC1=C[C@@H](CNC(=O)C2CC2)[C@H](C(C)C)C[C@H]1Cc1nnc(-c2ccccc2F)o1`?
Pf Dd2 growth: 16µM*

How did COC(=O)c1cc2sccc2n1Cc1ccccc1 do in these assays?
Pf Dd2 growth: 31%

Results for COCCCN1C(=O)CC[C@H]2CN(C(=O)c3scnc3C)CC[C@H]21 ?
Pf Dd2 growth: -12%

What do the screens show for `COc1ccc(-c2cc(N3CCC(NC(=O)c4ccc(C)c(C)c4)C3)n[nH]2)cc1` (stereo not drawn)?
Pf Dd2 growth: -4%

Results for CCOc1cccc2cc(-c3nnc(Nc4ccc(F)c(Cl)c4)s3)c(=O)oc12 ?
Pf Dd2 growth: 21%

How did N[C@H]1CN(C(=O)C2CCN(C(=O)c3ccccn3)CC2)C[C@@H]1C1CC1 do in these assays?
Pf Dd2 growth: -14%

How did Cc1ccc(NC(=O)C(=O)NCC(c2cccnc2)N2CCN(Cc3ccccc3)CC2)cc1Cl (stereo not drawn) do in these assays?
Pf Dd2 growth: 3.5µM*

What do the screens show for `OCCC1CN(c2cc(C(F)(F)F)ccn2)CCN1CC1CCCCC1` (stereo not drawn)?
Pf Dd2 growth: 13µM*

Results for Cc1ccc(CCNC(=O)c2cc3n(n2)CC(c2ccc4c(c2)OCO4)OC3)cc1 (stereo not drawn) ?
Pf Dd2 growth: inactive

How did COCCNC(=O)C1COC2(CCN(C(=O)c3ccc(F)cc3)CC2)N1C(=O)c1cccc(C)c1 (stereo not drawn) do in these assays?
Pf Dd2 growth: -22%

Results for O=C(Nc1nc2n(n1)C(c1ccc(F)cc1)C=C(c1ccc(Cl)cc1)N2)c1ccco1 (stereo not drawn) ?
Pf Dd2 growth: 8.9µM*

What do the screens show for `CC(=O)Nc1cccc(OCc2nnc(C(=O)N3CCC[C@@H]3c3ccc(Br)cc3)n2Cc2ccccc2)c1`?
Pf Dd2 growth: -22%

What do the screens show for `CCn1ccc(C(=O)N2[C@@H]3CC[C@H]2CC(NC(=O)c2ccncc2)C3)n1` (stereo partly drawn)?
Pf Dd2 growth: 16%

How did CN(C(=O)CSc1nnc(-c2ccc([N+](=O)[O-])cc2)o1)C1CCCCC1 do in these assays?
Pf Dd2 growth: 23%

How did O=C(NCc1nnc2ccc(-c3ccc(Cl)cc3)nn12)C1(c2ccccc2)CC1 do in these assays?
Pf Dd2 growth: -21%

Results for Cc1cccc(N(C)C(=O)C(Cc2ccccc2)NS(=O)(=O)c2cccc3nsnc23)c1 (stereo not drawn) ?
Pf Dd2 growth: 7%

Results for C#CCN(CC=C)Cc1cnc(S(=O)(=O)CC)n1CCCc1ccccc1 ?
Pf Dd2 growth: inactive

Results for CCN1C(=O)c2ccccc2Sc2ccc(NC(=O)c3cccc(C)c3)cc21 ?
Pf Dd2 growth: inactive

How did O=C(O)CCC(=O)N1Cc2ccccc2CC2(CCCN2CC2CCCCC2)C1 (stereo not drawn) do in these assays?
Pf Dd2 growth: 0%

What do the screens show for `O=C(Nc1ccc2c(c1)OCO2)c1cccc2c1CCN2C(=O)Nc1ccc(F)cc1`?
Pf Dd2 growth: -16%

What do the screens show for `CCOc1ccccc1NC(=O)N1c2ccccc2Sc2ccccc21`?
Pf Dd2 growth: 13µM*

Results for CCN(C1CCOCC1)C1CN(C(=O)c2cccn2C)C1 ?
Pf Dd2 growth: 0%

How did O=C(CCn1ccc(=O)[nH]c1=O)NC1CCCN(CCCc2ccccc2)C1 (stereo not drawn) do in these assays?
Pf Dd2 growth: -10%

How did O=C(Nc1cccc(C(F)(F)F)c1)c1cnc2c(c1)N(C(=O)CCc1ccccc1)CCC2 do in these assays?
Pf Dd2 growth: inactive

Results for CCC(=O)C1=C(c2ccc(OC)c(OC)c2)N(C(=O)CC)n2c(CC)nnc2S1 ?
Pf Dd2 growth: 1.4µM*

Results for CCn1ccc(C(=O)N2CCC3(CC2)c2[nH]c4ccccc4c2CCN3C)n1 ?
Pf Dd2 growth: inactive

How did COc1ccc(C2C=C(c3ccc(Cl)cc3)Nc3nc(NC(=O)CCC(=O)O)nn32)cc1 (stereo not drawn) do in these assays?
Pf Dd2 growth: -5%

How did COc1cccc(C(=O)N2CCOC[C@H](Oc3ccccc3)C2)c1 do in these assays?
Pf Dd2 growth: 12%[44.1 µM]

How did COc1cc2c(cc1OC)C(COc1ccc3c(C)cc(=O)oc3c1)N(C(=O)c1ccc(C)c(C)c1)CC2 (stereo not drawn) do in these assays?
Pf Dd2 growth: 5µM*

Results for CCCS(=O)(=O)N1CCC(Cn2c(C)cnc2C2CC2)CC1 ?
Pf Dd2 growth: -13%

Results for COc1ccc(CNC(=O)C[C@@H]2CCNC[C@@H]2Cc2cc(-c3ccc(C(C)(C)C)cc3)on2)cc1 ?
Pf Dd2 growth: -18%

Results for O=C(C1CCC1)N1CCN(Cc2ccc(=O)n(CC3CC3)c2)CC1 ?
Pf Dd2 growth: -7%

How did Cc1[nH]c(=O)c(C#N)cc1C(=O)N1CCCC2(CCC(=O)N(C3CC3)C2)C1 (stereo not drawn) do in these assays?
Pf Dd2 growth: -5%

How did COC[C@@H]1CN(S(=O)(=O)c2ccccc2)C[C@H]1c1ccncc1 do in these assays?
Pf Dd2 growth: 24%

How did COCCNC(=O)c1nc(-c2ccc(OC)cc2)c2ccccn12 do in these assays?
Pf Dd2 growth: 6%

What do the screens show for `O=C1Cc2c(-c3ccccc3)n[nH]c2CN1CCOc1ccccc1`?
Pf Dd2 growth: -21%[44.1 µM]

How did CCOc1ccc(C(CC(=O)O)NC(=O)c2cnc(N(C)C)nc2C)cc1 (stereo not drawn) do in these assays?
Pf Dd2 growth: -12%

What do the screens show for `CCc1ccc(CNC(=O)c2nn(-c3ccc(OC)c(Cl)c3)c(=O)c3c2c2ccccc2n3C)cc1`?
Pf Dd2 growth: 9%[5.79 µM]

How did CCCNC(=O)c1noc(-c2ccc(C#N)cc2)n1 do in these assays?
Pf Dd2 growth: -4%

How did O=C(NCCn1cccn1)c1coc(COc2cccc(C(F)(F)F)c2)n1 do in these assays?
Pf Dd2 growth: -25%
